SMILES strings stand for the structures. Out of some 330,000 compounds screened, about 1,000 (0.3%) were called active. Inconclusive results (about 3%) are left out. For the sample, actives were picked, then their nearest neighbours and some compounds at random. Values without a mark were called inactive. Calls follow the shape of the dose curve; as a rule, active = well fitted inhibition curve with a large enough effect; inconclusive = small, poorly fitted or top-dose-only effect; inactive = no such curve, though single readings can be large or run the other way; tested in mouse RAW 264.7 cells.
% is scaled to controls: 0 for no effect and ±100 for the full control effect; potency is read from the fitted curve at half-maximal effect.

The assay in a line: qHTS for Inhibitors of Cell Surface uPA Generation. Also: nearly all actives have a fitted effect of over 55% in size. Particulars: cell surface uPA generation assay; series mostly up to 38.3 µM; activity change, negative = inhibition: at the top concentration. The text has this: The overall objective of this project is to perform a quantitative high throughput screen (qHTS) to identify novel compounds that inhibit the generation of cell surface urokinase activity. The urokinase plasminogen activator (uPA) is one of the two primary endogenous systems that mediate plasminogen activation into plasmin. Members of this system, including uPA and its receptor (uPAR), are overexpressed in several malignant tumors. This system plays a major role in adhesion, migration, invasion and metastasis of cancer cells. Small molecule inhibitors of the uPA system will serve as probes to understand the molecular mechanisms of the uPA cascade and better understanding the microenvironmental circumstances that facilitate the activation of plasminogen by uPA, and finally may provide novel candidate agents for anticancer drug therapy.
[…] […] Upon inhibition of the uPA activation cascade, the subsequent cell surface uPA activity-dependent translocation of LF into the cytoplasm is inhibited. ATP-Lite is used to measure intracellular ATP concentrations, which remain increased if LF entry into the cytoplasm is inhibited. This validation assay was performed using a small set of validation compounds.
NIH Chemical Genomics Center [NCGC]
NIH Molecular Libraries Probe Centers Network [MLPCN]
Assay Submitter (PI): Thomas Bugge, National Institute of Dental and Craniofacial Research, NIH
Cultured RAW 264.7 were dispensed into 1536-well clear bottom, white walled tissue culture plates at a density of 4000 cells/well and were incubated overnight (12-16 h) at 37 C in a 5% CO2 incubator. Serially diluted compounds in 23 nl DMSO were added to cells. […] Compound and reagent-treated plates were incubated for 24 h at 37 C in a 5% CO2 incubator. Perkin Elmer ATPlitetrade mark 1 step (3 ul) was then added to each well. Luminescence was detected using a Perkin Elmer ViewLuxtrade mark plate reader.
1.Dispensing RAW 264.7 cells into 1536-well, white walled tissue culture plates at a density of 4000 cells/well (4 uL).
2.Incubation at 37 C in a 5% CO2 incubator overnight.
3.Serially diluting compounds (1:5 serial dilution; 0.0024 uM to […] final concentration) in 23 nl DMSO.
5.Incubating the compound and reagent-treated plates for 24 hours at 37 C in a 5% CO2 incubator.
6.Adding ATP-Lite (3 ul).
7.Reading plates by ViewLux with an exposure length of 5 seconds.
On the technique in general: Quantitative high-throughput screening tests each substance at several concentrations.
For `Cc1cc(C)c(C=NNc2nc3c([nH]2)c(=O)n(C)c(=O)n3C)c(C)c1`, the “activity change, negative = inhibition” value is 0.257%.

`Cc1cccc(NC(=S)N2CCC(C(=O)c3ccc(F)cc3)CC2)c1`: the “activity change, negative = inhibition” value was -2.65%. In the case of `CC1=CC(=NNS(=O)(=O)c2ccc([N+](=O)[O-])cc2)CC(C)(C)C1`, the “activity change, negative = inhibition” value was -2.04%. Turning to `O=C(Cc1ccc(Cl)cc1)NC1CCS(=O)(=O)C1` (configuration not stated), the “activity change, negative = inhibition” value was 0.7%.

Take `Cc1ccccc1-c1ccc(Nc2ccc(C(=O)N3CCOCC3)cc2)nn1`: the “activity change, negative = inhibition” value was -5.32%. Take `Cn1cc(C2OC(=O)c3ccccc32)c2ccccc21` (configuration not stated): the “activity change, negative = inhibition” value was -8.76%. The same measure, in the same setting: for `CC1CN(Cc2ccccc2)C(=S)NC1=O` (configuration not stated) the value was 1.89%; for `COc1cc(C)cc(CN2CCC(Cc3ccccc3)CC2)c1O`, -15.2%; for `O=C(Nc1ccn(CCCNCc2ccc3[nH]ccc3c2)c(=O)n1)OCc1ccccc1`, 13.4%. For `COc1ccc(-c2ccc(OC(=O)NC3CCS(=O)(=O)C3)cc2)cc1` (configuration not stated), the Potency was 10 µM (active). For `CC1(C)CC(N2CCN(C(c3ccccc3)c3ccccc3)CC2)=CC(=[N+]2CCCCC2)C1`, the Potency was 1.12 µM (active).

For `Cc1c[n+]([O-])ccc1[N+](=O)[O-]`, the “activity change, negative = inhibition” value was -3.23%. For `O=C(Cc1ccc(S(=O)(=O)N2CCOCC2)s1)Nc1ccc(Br)c(C(F)(F)F)c1`, the “activity change, negative = inhibition” value is -17.8%. Same read-out and setting: next, `O=C(/C=C\c1ccc2c(c1)OCO2)NC1(C(=O)Nc2ccc3c(c2)OCCO3)CCCCC1`: 11.7%; `COc1cc(/C=C/c2ccc(/C=C/c3cc(OC)c(OC)c(OC)c3)cc2)cc(OC)c1OC`: 5.42%. As for `CC(C)(C)c1nnc2sc(SCC(O)=C(C#N)c3nc4ccccc4[nH]3)nn2c1=O`, the “activity change, negative = inhibition” value was -10.3%. With `C/C(=N\Nc1ccccc1)c1cccs1`, the “activity change, negative = inhibition” value is -0.263%. The same measure, in the same setting: next, `OCC(O)C1OCOC(C(O)CO)C1O` (configuration not stated): 9.73%; `C[C@]12CCC(=O)C=C1C=CC1C2CC[C@@]2(C)C1CC[C@@]21CCC(=O)O1` (some centres not stated): 2.58%; `CCOc1cccc(SCc2noc(C(=O)NC(C)C)c2C(=O)O)c1`: -8.82%. As to `O=C(NN=CC=Cc1ccccc1)C(O)C(O)C(=O)NN=CC=Cc1ccccc1` (configuration not stated), the “activity change, negative = inhibition” value is 4.29%. In the case of `CC(C)Cn1cnc2c(SCc3ccc(Cl)cc3)nc(N)nc21`, the “activity change, negative = inhibition” value is 2.74%. On to `N/C(=N\OC(=O)c1ccc([N+](=O)[O-])cc1)c1ccccn1`, for which the “activity change, negative = inhibition” value was -27.5%. Regarding `COC(=O)c1cc(OCC(=O)NC2CCCc3ccccc32)cc(C(=O)OC)c1` (configuration not stated), the “activity change, negative = inhibition” value was 1.62%. Regarding `O=C1/C(=C\c2ccc(O)cc2)CCC1CNc1ccc(Cl)cc1` (configuration not stated), the “activity change, negative = inhibition” value is -11.8%. Regarding `COc1cc(SC)ccc1C(=O)Nc1nc(C)cs1`, the Potency was 0.891 µM (active). With `Cc1cccc(-n2ncc(Cl)c(Cl)c2=O)c1`, the Potency is 10 µM (active).

In the case of `Cc1csc(NC(=O)c2ccc(C)s2)n1`, the “activity change, negative = inhibition” value was -4.48%. In the case of `CC(C)(C)OC(=O)NNc1c2ccccc2nc2ccccc12`, the “activity change, negative = inhibition” value was -8.44%. Take `CCCCCCCCNS(=O)(=O)CCNC1CCCCC1`: the “activity change, negative = inhibition” value is 6.43%. Take `NC(CSC1(c2ccccc2)c2ccccc2-c2ccccc21)C(=O)O` (configuration not stated): the “activity change, negative = inhibition” value is 11.5%. As for `Cc1ccc(S(=O)(=O)CCC(=O)OCC(=O)N(C)Cc2ccccc2)cc1`, the “activity change, negative = inhibition” value was 4.47%. With `Cc1ccc(-c2cn3cc(C)ccc3n2)cc1`, the “activity change, negative = inhibition” value is -13%. `COc1cc(CN2CCC(C(N)=O)CC2)ccc1OCc1ccccc1`: the “activity change, negative = inhibition” value is -0.173%.

Take `Oc1c(CN2CCCC2)cc(COCc2ccccc2)c2cccnc12`: the Potency was 4.47 µM (active).

Regarding `CCCN(CCC)S(=O)(=O)c1cc2c(cc1Br)CCN2C(=O)CC`, the “activity change, negative = inhibition” value was 6.75%. Take `COc1ccc(C(=O)NC2=NCCS2)c(OC)c1`: the “activity change, negative = inhibition” value is -9.96%. As to `CCOC(=O)c1c(C)[nH]c2c1-c1ccccc1C(=O)C2=O`, the Potency is 5.62 µM (active). As to `COc1cccc(CNC(=O)c2nnn(CC(=O)Nc3cc(C)ccc3C)c2N)c1`, the “activity change, negative = inhibition” value is -1.4%. Turning to `c1ccc(CCc2ccccn2)cc1`, the “activity change, negative = inhibition” value is 3.66%. Still for that read-out and setting: for `O=[N+]([O-])c1ccc(NS(=O)(=O)c2ccccc2)c(Cl)c1` the value was -0.654%; for `COC(=O)c1ccc(NCc2cc(O)ccc2O)cc1`, 0.208%; for `CCCCOc1ccc(CSC(=N)N)cc1[N+](=O)[O-]`, -16.7%. Take `Cc1ccc2c(c1)C1CN(C)CCC1N2C(=S)Nc1ccc(OC(F)F)cc1` (configuration not stated): the “activity change, negative = inhibition” value was -0.804%. As for `COc1ccc(CC2c3cc(OC)c(OC)cc3CC[N+]2(C)CCC(=O)OCCCCCOC(=O)CC[N+]2(C)CCc3cc(OC)c(OC)cc3C2Cc2ccc(OC)c(OC)c2)cc1OC` (configuration not stated), the Potency was 10 µM (active). `CCN(CC)CCNC(=O)c1ccc(NC(=O)c2cc(-c3ccncc3)nc3ccccc23)cc1`: the Potency is 10 µM (active). Consider `COc1ccc(C2NCCCC2c2ccccc2)cc1` (configuration not stated), for which the “activity change, negative = inhibition” value was 6.59%.

Regarding `O=C(NCc1cccc(C(F)(F)F)c1)c1cccc(S(=O)(=O)N2CCN(Cc3ccccc3)CC2)c1`, the “activity change, negative = inhibition” value was 1.34%. As to `CCc1c(Nc2ccccc2Cl)nc(N)[nH]c1=O`, the “activity change, negative = inhibition” value is -10.9%. For the molecule `C=CCNc1cnn(-c2ccc(C)cc2)c(=O)c1Cl`, the “activity change, negative = inhibition” value is -4%. On to `Cc1[nH]c2ccc(C(=O)N3CCN(C)CC3)cc2c1C`, for which the “activity change, negative = inhibition” value was -8.89%. Turning to `CC(C)(C)S(=O)(=O)N1Cc2cc(CO)cc(CCO)c2[C@H]1CCO`, the “activity change, negative = inhibition” value is 2.5%.

Source of the values: PubChem BioAssay AID540303 (National Center for Advancing Translational Sciences (NCATS), 2011).
